Laboratory results as given in the supplement of paper PMC12282887.
± gives the standard deviation of the averaged measurements.

Assays:
Assay in all cases: promoter activity interaction Z-score (Lux/OD deviation from empty-vector control); higher = stronger promoter induction by the compound
[1] = test system: E. coli BW25113 acrABp lux reporter
In short: (§1)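 At 37°C, E. coli BW25113 reporter cultures in 40 µl LB Lennox in 384-well plates were read for OD600 and luminescence every 30 min for 12 h. Windows were 0–8 h for wild type and 1–9 h for deletion strains, and wells under 10% of the median growth value were removed. The score is the Z-transformed residual of growth-normalised luminescence against a control fit.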

[2] = test system: E. coli BW25113 micFp lux reporter
In short: as §1

[3] = test system: E. coli BW25113 ompFp lux reporter
In short: as §1

[4] = test system: E. coli BW25113 robp lux reporter
In short: as §1

[5] = test system: E. coli BW25113 soxSp lux reporter
In short: as §1

[6] = test system: E. coli BW25113 tolCp lux reporter
In short: as §1

[7] = 24.5 µg/ml, genetic background: wild type
[8] = 24.5 µg/ml, genetic background: ΔmarA
[9] = 24.5 µg/ml, genetic background: Δrob
[10] = 24.5 µg/ml, genetic background: ΔsoxS
[11] = 49.1 µg/ml, genetic background: wild type
[12] = 49.1 µg/ml, genetic background: ΔmarA
[13] = 49.1 µg/ml, genetic background: Δrob
[14] = 49.1 µg/ml, genetic background: ΔsoxS
[15] = 98.1 µg/ml, genetic background: wild type
[16] = 98.1 µg/ml, genetic background: ΔmarA
[17] = 98.1 µg/ml, genetic background: Δrob
[18] = 98.1 µg/ml, genetic background: ΔsoxS
[19] = 196.3 µg/ml, genetic background: wild type
[20] = 196.3 µg/ml, genetic background: ΔmarA
[21] = 196.3 µg/ml, genetic background: Δrob
[22] = 196.3 µg/ml, genetic background: ΔsoxS

C[C@H](CCC(=O)O)[C@H]1CC[C@H]2[C@@H]3CC[C@@H]4C[C@H](O)CC[C@]4(C)[C@H]3C[C@H](O)[C@]12C [Deoxycholic acid]
promoter activity interaction Z-score [1, 7]: -0.00545 ± 0.031
promoter activity interaction Z-score [1, 8]: 1.57 ± 0.29
promoter activity interaction Z-score [1, 9]: -0.132 ± 0.14
promoter activity interaction Z-score [1, 10]: -0.386 ± 0.27
promoter activity interaction Z-score [1, 11]: -0.226 ± 0.0089
promoter activity interaction Z-score [1, 12]: 0.503 ± 0.52
promoter activity interaction Z-score [1, 13]: -0.0467 ± 0.16
promoter activity interaction Z-score [1, 14]: -0.057 ± 0.47
promoter activity interaction Z-score [1, 15]: 0.106 ± 0.28
promoter activity interaction Z-score [1, 16]: 1.38 ± 1.5
promoter activity interaction Z-score [1, 17]: -0.154 ± 0.21
promoter activity interaction Z-score [1, 18]: 0.252 ± 0.27
promoter activity interaction Z-score [1, 19]: -0.41 ± 0.14
promoter activity interaction Z-score [1, 20]: 0.181 ± 0.34
promoter activity interaction Z-score [1, 21]: -0.162 ± 0.13
promoter activity interaction Z-score [1, 22]: -0.502 ± 0.59
promoter activity interaction Z-score [2, 7]: -0.343 ± 0.23
promoter activity interaction Z-score [2, 8]: 0.0199 ± 0.11
promoter activity interaction Z-score [2, 9]: 0.0283 ± 0.0044
promoter activity interaction Z-score [2, 10]: -0.264 ± 0.083
promoter activity interaction Z-score [2, 11]: -0.355 ± 0.065
promoter activity interaction Z-score [2, 12]: 0.175 ± 0.087
promoter activity interaction Z-score [2, 13]: -0.0435 ± 0.061
promoter activity interaction Z-score [2, 14]: -0.146 ± 0.02
promoter activity interaction Z-score [2, 15]: 0.114 ± 0.12
promoter activity interaction Z-score [2, 16]: 0.0675 ± 0.083
promoter activity interaction Z-score [2, 17]: -0.0555 ± 0.049
promoter activity interaction Z-score [2, 18]: 0.221 ± 0.023
promoter activity interaction Z-score [2, 19]: 0.0636 ± 0.083
promoter activity interaction Z-score [2, 20]: 0.21 ± 0.12
promoter activity interaction Z-score [2, 21]: -0.134 ± 0.011
promoter activity interaction Z-score [2, 22]: -0.044 ± 0.02
promoter activity interaction Z-score [3, 7]: -0.553 ± 0.23
promoter activity interaction Z-score [3, 8]: -1.03 ± 0.14
promoter activity interaction Z-score [3, 9]: -0.889 ± 0.033
promoter activity interaction Z-score [3, 10]: -0.771 ± 0.0099
promoter activity interaction Z-score [3, 11]: -0.241 ± 0.37
promoter activity interaction Z-score [3, 12]: -0.568 ± 0.061
promoter activity interaction Z-score [3, 13]: -0.421 ± 0.46
promoter activity interaction Z-score [3, 14]: -0.619 ± 0.45
promoter activity interaction Z-score [3, 15]: 0.192 ± 0.079
promoter activity interaction Z-score [3, 16]: -1.07 ± 0.24
promoter activity interaction Z-score [3, 17]: -0.618 ± 0.14
promoter activity interaction Z-score [3, 18]: -0.316 ± 0.15
promoter activity interaction Z-score [3, 19]: -0.117 ± 0.52
promoter activity interaction Z-score [3, 20]: -0.473 ± 0.02
promoter activity interaction Z-score [3, 21]: -0.582 ± 0.058
promoter activity interaction Z-score [3, 22]: -0.78 ± 0.4
promoter activity interaction Z-score [4, 7]: 0.346 ± 0.23
promoter activity interaction Z-score [4, 8]: -0.527 ± 0.51
promoter activity interaction Z-score [4, 9]: 0.184 ± 0.84
promoter activity interaction Z-score [4, 10]: -0.0515 ± 0.27
promoter activity interaction Z-score [4, 11]: 0.0327 ± 0.23
promoter activity interaction Z-score [4, 12]: 0.517 ± 0.54
promoter activity interaction Z-score [4, 13]: 0.31 ± 0.44
promoter activity interaction Z-score [4, 14]: 0.767 ± 0.39
promoter activity interaction Z-score [4, 15]: 0.553 ± 0.54
promoter activity interaction Z-score [4, 16]: 0.501 ± 0.48
promoter activity interaction Z-score [4, 17]: 0.729 ± 1.3
promoter activity interaction Z-score [4, 18]: -0.0126 ± 0.038
promoter activity interaction Z-score [4, 19]: 0.502 ± 0.87
promoter activity interaction Z-score [4, 20]: 0.13 ± 0.13
promoter activity interaction Z-score [4, 21]: -0.399 ± 0.066
promoter activity interaction Z-score [4, 22]: 0.439 ± 0.14
promoter activity interaction Z-score [5, 7]: 0.0465 ± 0.031
promoter activity interaction Z-score [5, 8]: -0.0486 ± 0.044
promoter activity interaction Z-score [5, 9]: 0.0418 ± 0.059
promoter activity interaction Z-score [5, 10]: -0.115 ± 0.036
promoter activity interaction Z-score [5, 11]: 0.0154 ± 0.03
promoter activity interaction Z-score [5, 12]: -0.092 ± 0.13
promoter activity interaction Z-score [5, 13]: -0.0215 ± 0.03
promoter activity interaction Z-score [5, 14]: -0.228 ± 0.12
promoter activity interaction Z-score [5, 15]: 0.124 ± 0.18
promoter activity interaction Z-score [5, 16]: -0.348 ± 0.085
promoter activity interaction Z-score [5, 17]: -0.0505 ± 0.11
promoter activity interaction Z-score [5, 18]: -0.203 ± 0.29
promoter activity interaction Z-score [5, 19]: -0.0569 ± 0.038
promoter activity interaction Z-score [5, 20]: -0.335 ± 0.053
promoter activity interaction Z-score [5, 21]: -0.26 ± 0.051
promoter activity interaction Z-score [5, 22]: -0.515 ± 0.0068
promoter activity interaction Z-score [6, 7]: 0.918 ± 0.69
promoter activity interaction Z-score [6, 8]: 0.218 ± 0.13
promoter activity interaction Z-score [6, 9]: 1.08 ± 1.6
promoter activity interaction Z-score [6, 10]: 0.883 ± 0.56
promoter activity interaction Z-score [6, 11]: 0.21 ± 0.56
promoter activity interaction Z-score [6, 12]: 0.972 ± 1.2
promoter activity interaction Z-score [6, 13]: 0.2888 ± 0.00083
promoter activity interaction Z-score [6, 14]: -0.388 ± 0.38
promoter activity interaction Z-score [6, 15]: 0.816 ± 0.38
promoter activity interaction Z-score [6, 16]: 0.304 ± 0.81
promoter activity interaction Z-score [6, 17]: 0.00196 ± 0.37
promoter activity interaction Z-score [6, 18]: 1.18 ± 1.1
promoter activity interaction Z-score [6, 19]: -0.28 ± 1.4
promoter activity interaction Z-score [6, 20]: -0.467 ± 0.27
promoter activity interaction Z-score [6, 21]: -0.148 ± 0.072
promoter activity interaction Z-score [6, 22]: -0.718 ± 1.1
